Measured values taken from PubChem BioAssay (NCI).
About 79,000 compounds went through this panel and 15% of them were active in at least one assay; those are over-represented in the sample as a whole. Activity calls are given as the source filed them. Cut-off read from the data, not from the text of the source: active = growth inhibition above about 70%; inactive = the rest. Where a SMILES comes first, the peptide text is derived from it. The star is where a group is joined. Boc = CC(C)(C)OC(=O)*

experiment: NCI Yeast Anticancer Drug Screen. Data for the bub3 strain (AID 167); details: S. cerevisiae bub3 mutant strain, at 50.0 µM, active compounds read high
Outline: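 Yeast carrying a defined mutation is treated with each compound, and growth is compared with that of vehicle-exposed cells to give inhibition.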

Row | SMILES | growth inhibition
1 | CC(=O)CC(=O)Nc1cccc(O)c1 | -3.85% (inactive)
2 | Nc1ccc(S(=O)(=O)N(CCO)CCO)cc1 | -18.8% (inactive)
3 | CCOP(=O)(OCC)C(Cc1cn(S(=O)(=O)c2ccc(C)cc2)cn1)C(=O)O (stereo not given) | 21.4% (inactive)
4 | Cc1ncc(CSC(=N)N)n1Cc1ccccc1 | -11.1% (inactive)
5 | CC(C)(Nc1nc2c(ncn2C2OC(CO)C(O)C2O)c(=O)[nH]1)P(=O)(O)O (stereo not given) | -5.4% (inactive)
6 | O=C(O)c1c(Br)c(Br)c(Br)c(Br)c1C1c2ccc(O)cc2Oc2cc(O)ccc21 | -2.6% (inactive)
7 | Cc1cccc2c1Oc1ccccc1C2N1C(=O)/C(=C/c2ccc(Cl)c(Cl)c2)SC1=S (stereo not given) | -17.8% (inactive)
8 | Cc1cc2c(C)n(Cc3ccc(Cl)cc3Cl)nc2c(C#N)c1C | -2.45% (inactive)
9 | ClC1=C(Cl)C2(Cl)C3C(CC4C3C3(Cl)C(Cl)=C(Cl)C4(Cl)C3(Cl)Cl)C1(Cl)C2(Cl)Cl (stereo not given) | 0.15% (inactive)
10 | Cc1ccc(CCCC(=O)O)cc1C | -44.2% (inactive)
11 | C(=C\CSc1ccccn1)/CSc1ccccn1 | 49.4% (inactive)
12 | Fc1ccc(CC(F)F)cc1 | -23.6% (inactive)
13 | CC(=O)OC1/C=C(\C)C(OC(C)=O)C/C=C(/C)CCC2C(/C=C/C1=O)C2(C)C (stereo not given) | 71.2% (active)
14 | c1cc2nc(c1)CSCCCCCCCCSC2 | 55% (inactive)
15 | COc1c(C)c(C)c(Br)c(C)c1C | 0.55% (inactive)
16 | C=C(CN(C)C)C1(c2ccccc2)CC2(CCCC2)C(=O)O1 (stereo not given) | 11.9% (inactive)
17 | Cc1ccc(-c2nc3ccccc3cc2N)cc1 | 3.15% (inactive)
18 | Cc1cccc(N=Nc2c(C)nc(N)nc2C)c1C | -13.6% (inactive)
19 | CCC1(O)CC2CN(CCc3c([nH]c4ccccc34)C(C(=O)OC)(c3cc4c(cc3OC)N(C)C3C(O)(C(N)=O)C(O)C5(CC)C=CCN6CCC43C65)C2)C1 (stereo not given) (tested in a mixture with another compound) | 1.05% (inactive)
20 | Nc1nc(N)nc(C2CC3C=CC2C3)n1 (stereo not given) | 2.1% (inactive)

Row | SMILES | growth inhibition
21 | COc1ccccc1/C=N/NC(=O)CCCCCCCCC(=O)N/N=C/c1ccccc1OC | -5.5% (inactive)
22 | Nc1ccc2c(c1)C(=O)N(OS(=O)(=O)c1ccccc1)C2=O | 35% (inactive)
23 | O=C(C[n+]1csc2ccccc21)c1ccc(-c2ccccc2)cc1 | 11.6% (inactive)
24 | CN1C(=O)N/C(=C\c2ccc(S(=O)(=O)N/N=C\C(O)C(O)C(O)CO)cc2)C1=O (stereo not given) | -39.1% (inactive)
25 | Clc1ccc2c(Cl)ncnc2c1I | 4.4% (inactive)
26 | CCCCn1[nH]c(=O)ccc1=O | -8.45% (inactive)
27 | CCCCCCCCC(=O)OCC(=O)c1ccc(-c2ccccc2)cc1 | 3.3% (inactive)
28 | CC(C)(C)C([O-])=C1C(=O)c2ccccc2C1=O.CC(C)(C)C([O-])=C1C(=O)c2ccccc2C1=O.CC[O-].CC[O-].[Ti+4] | 59.2% (inactive)
29 | Cc1cc([N+](=O)[O-])c(Cl)cc1Cl | 12.2% (inactive)
30 | CC12CCC(CC1)C(C)(C)N=C(N)S2 | -11.2% (inactive)
31 | Clc1ccc(N=Cc2ccc(C=Nc3ccc(Cl)c(Cl)c3)cc2)cc1Cl | 16.9% (inactive)
32 | CCCC(=O)Oc1cccc(C)c1 | 0.1% (inactive)
33 | CCCCCCCCCCCC(=O)NC(=S)Nc1cc(OC)ccc1OC | -3.85% (inactive)
34 | CCCCN1CCNC1=S | -28.4% (inactive)
35 | CCOC(=O)C(CC(C)C)NC(=O)C(Cc1ccccc1)NC(=O)CNC(=O)OC(C)(C)C (stereo not drawn) (Boc-Gly-Phe-Leu-OEt; configuration not given here) | 7.2% (inactive)
36 | Cc1ccc(S(=O)(=O)Oc2c(Cl)c(Cl)c(Cl)c(Cl)c2Cl)cc1 | 9.5% (inactive)
37 | CC1CC2C3(C1)CC(C(=O)OC3=O)C2(C)C (stereo not given) | -2.1% (inactive)
38 | S=c1[nH]c(=S)c2[nH]cnc2[nH]1 | -4.95% (inactive)
39 | COc1ccc2cc(C(C)C(O)c3cc(F)c(F)c(F)c3F)ccc2c1 (stereo not given) | -1.25% (inactive)
40 | C=CCNC(=O)c1ccc[n+](CC(=O)Nc2ccccc2)c1 | 2.3% (inactive)

experiment: NCI Yeast Anticancer Drug Screen. Data for the mlh1 rad18 strain (AID 175); details: S. cerevisiae mlh1 rad18 strain growth inhibition; at 50.0 µM; active compounds read high
Outline: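 In this whole-cell yeast screen, a strain with altered DNA damage repair is challenged with compound, and its growth is measured against matched vehicle-treated controls.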

Row | SMILES | growth inhibition
41 | CC(=O)CC(=O)Nc1cccc(O)c1 | -2.85% (inactive)
42 | Nc1ccc(S(=O)(=O)N(CCO)CCO)cc1 | -12.3% (inactive)
43 | CCOP(=O)(OCC)C(Cc1cn(S(=O)(=O)c2ccc(C)cc2)cn1)C(=O)O (stereo not given) | -17.4% (inactive)
44 | Cc1ncc(CSC(=N)N)n1Cc1ccccc1 | -23.9% (inactive)
45 | CC(C)(Nc1nc2c(ncn2C2OC(CO)C(O)C2O)c(=O)[nH]1)P(=O)(O)O (stereo not given) | 2.9% (inactive)
46 | O=C(O)c1c(Br)c(Br)c(Br)c(Br)c1C1c2ccc(O)cc2Oc2cc(O)ccc21 | 26.6% (inactive)
47 | Cc1cccc2c1Oc1ccccc1C2N1C(=O)/C(=C/c2ccc(Cl)c(Cl)c2)SC1=S (stereo not given) | 0.4% (inactive)
48 | Cc1cc2c(C)n(Cc3ccc(Cl)cc3Cl)nc2c(C#N)c1C | -3.9% (inactive)
49 | ClC1=C(Cl)C2(Cl)C3C(CC4C3C3(Cl)C(Cl)=C(Cl)C4(Cl)C3(Cl)Cl)C1(Cl)C2(Cl)Cl (stereo not given) | -9.9% (inactive)
50 | Cc1ccc(CCCC(=O)O)cc1C | -13.8% (inactive)
51 | C(=C\CSc1ccccn1)/CSc1ccccn1 | 25% (inactive)
52 | Fc1ccc(CC(F)F)cc1 | 3.25% (inactive)
53 | CC(=O)OC1/C=C(\C)C(OC(C)=O)C/C=C(/C)CCC2C(/C=C/C1=O)C2(C)C (stereo not given) | 74% (active)
54 | c1cc2nc(c1)CSCCCCCCCCSC2 | 36% (inactive)
55 | COc1c(C)c(C)c(Br)c(C)c1C | 12.2% (inactive)
56 | C=C(CN(C)C)C1(c2ccccc2)CC2(CCCC2)C(=O)O1 (stereo not given) | 25.5% (inactive)
57 | Cc1ccc(-c2nc3ccccc3cc2N)cc1 | -4.4% (inactive)
58 | Cc1cccc(N=Nc2c(C)nc(N)nc2C)c1C | 6.75% (inactive)
59 | CCC1(O)CC2CN(CCc3c([nH]c4ccccc34)C(C(=O)OC)(c3cc4c(cc3OC)N(C)C3C(O)(C(N)=O)C(O)C5(CC)C=CCN6CCC43C65)C2)C1 (stereo not given) (tested in a mixture with another compound) | 20.7% (inactive)
60 | Nc1nc(N)nc(C2CC3C=CC2C3)n1 (stereo not given) | -0.95% (inactive)

Row | SMILES | growth inhibition
61 | COc1ccccc1/C=N/NC(=O)CCCCCCCCC(=O)N/N=C/c1ccccc1OC | 14.5% (inactive)
62 | Nc1ccc2c(c1)C(=O)N(OS(=O)(=O)c1ccccc1)C2=O | 47.2% (inactive)
63 | O=C(C[n+]1csc2ccccc21)c1ccc(-c2ccccc2)cc1 | 4.85% (inactive)
64 | CN1C(=O)N/C(=C\c2ccc(S(=O)(=O)N/N=C\C(O)C(O)C(O)CO)cc2)C1=O (stereo not given) | -35% (inactive)
65 | Clc1ccc2c(Cl)ncnc2c1I | -4.2% (inactive)
66 | CCCCn1[nH]c(=O)ccc1=O | -3.3% (inactive)
67 | CCCCCCCCC(=O)OCC(=O)c1ccc(-c2ccccc2)cc1 | 3.65% (inactive)
68 | CC(C)(C)C([O-])=C1C(=O)c2ccccc2C1=O.CC(C)(C)C([O-])=C1C(=O)c2ccccc2C1=O.CC[O-].CC[O-].[Ti+4] | 46.2% (inactive)
69 | Cc1cc([N+](=O)[O-])c(Cl)cc1Cl | 5.5% (inactive)
70 | CC12CCC(CC1)C(C)(C)N=C(N)S2 | -20% (inactive)
71 | Clc1ccc(N=Cc2ccc(C=Nc3ccc(Cl)c(Cl)c3)cc2)cc1Cl | 11.6% (inactive)
72 | CCCC(=O)Oc1cccc(C)c1 | -17.8% (inactive)
73 | CCCCCCCCCCCC(=O)NC(=S)Nc1cc(OC)ccc1OC | -0.95% (inactive)
74 | CCCCN1CCNC1=S | 9.35% (inactive)
75 | CCOC(=O)C(CC(C)C)NC(=O)C(Cc1ccccc1)NC(=O)CNC(=O)OC(C)(C)C (stereo not drawn) (Boc-Gly-Phe-Leu-OEt; configuration not given here) | 18.2% (inactive)
76 | Cc1ccc(S(=O)(=O)Oc2c(Cl)c(Cl)c(Cl)c(Cl)c2Cl)cc1 | 5% (inactive)
77 | CC1CC2C3(C1)CC(C(=O)OC3=O)C2(C)C (stereo not given) | 23.4% (inactive)
78 | S=c1[nH]c(=S)c2[nH]cnc2[nH]1 | -0.3% (inactive)
79 | COc1ccc2cc(C(C)C(O)c3cc(F)c(F)c(F)c3F)ccc2c1 (stereo not given) | -20.5% (inactive)
80 | C=CCNC(=O)c1ccc[n+](CC(=O)Nc2ccccc2)c1 | -7.6% (inactive)
